Measurements as given in the OligoGym collection.
Note: reference of the scale not given here.

Each sequence was assayed against TAF3 (assay: pooled miR-30 sensor sort-seq; sequence = guide strand). Details: shRNA.
TTCAGCTTCAGGACTATCCAGT was tested, and the sensor-assay potency score (higher = more potent) was -0.217.
TTCTTGAGAAGACACAATGGGT gave a sensor-assay potency score (higher = more potent) of -1.17.
For TTTCACTTTATCCTTCTCCTTA, the sensor-assay potency score (higher = more potent) was 0.0178.

The sequences below were run against TAF4 in the same assay as above. Details: shRNA.
For TTACCTATTTCTAATATTCTTC, the sensor-assay potency score (higher = more potent) was -0.515.
In the case of TTTGTCGCGTGAACTGTCTGGG, the sensor-assay potency score (higher = more potent) is reported as 0.638.
TATTCTTGCACTTTCTTCTGAC was tested, and the sensor-assay potency score (higher = more potent) was 0.569.
In the case of TAACTGTTCTGGATCTTCTTGT, the sensor-assay potency score (higher = more potent) is reported as 0.732.
With TACATAACTTACTACATCTGGA the sensor-assay potency score (higher = more potent) was -0.0503.
Sequence ATTAATGTCATCATCGTCCCGA has a sensor-assay potency score (higher = more potent) of 0.127.
Work on TAGACATACACCTACATAGTAA yielded a sensor-assay potency score (higher = more potent) of -0.674.
TACATCTGGATGTAATTCCGTT showed a sensor-assay potency score (higher = more potent) of -0.473.
In the case of TTAATGTCATCATCGTCCCGAA, the sensor-assay potency score (higher = more potent) is reported as -0.403.
Work on TATTTTTCTGTGCAGCAGCTGC yielded a sensor-assay potency score (higher = more potent) of -0.881.
Work on TTAACTGTTCTGGATCTTCTTG yielded a sensor-assay potency score (higher = more potent) of -0.704.
TTAAGTTCTCGGTATAACCTGC was tested, and the sensor-assay potency score (higher = more potent) was 0.0759.

The sequences below were run against TAF5 in the same assay as above. Details: shRNA.
Sequence TTGTTTGACACTACGAAGCTTT has a sensor-assay potency score (higher = more potent) of 0.143.
Work on TATCTTATCCAACTTATCTGAA yielded a sensor-assay potency score (higher = more potent) of -0.846.
TAATCGAACTGTATTATCCATT was tested, and the sensor-assay potency score (higher = more potent) was -0.885.
In the case of TAAGTGAACAGACTGTATCAGT, the sensor-assay potency score (higher = more potent) is reported as -0.556.
In the case of TAATACTCGTAGGTCATCCTGG, the sensor-assay potency score (higher = more potent) is reported as 0.422.
Work on TTGAATCTGCAAAACCTCCAGC yielded a sensor-assay potency score (higher = more potent) of 0.0484.
For TAAGACTAGATAATACTCGTAG, the sensor-assay potency score (higher = more potent) was 0.809.
Sequence TAGTATTCTTCATACATTGTGG has a sensor-assay potency score (higher = more potent) of -0.781.
In the case of TTATCTTATCCAACTTATCTGA, the sensor-assay potency score (higher = more potent) is reported as -0.244.
Sequence TATCTGAATCTTTCAACTCAGG has a sensor-assay potency score (higher = more potent) of -1.06.
TATCTGTTGCTTACTACGCGGC gave a sensor-assay potency score (higher = more potent) of -0.346.
In the case of TTGATTGTAGACTAGCTCCAAG, the sensor-assay potency score (higher = more potent) is reported as -0.676.

The sequences below were run against TARBP2 in the same assay as above. Details: shRNA.
TTGCAGAGCCATGACACACAGT showed a sensor-assay potency score (higher = more potent) of -0.909.
In the case of TTTCTGCACCACCAGCTCCTGC, the sensor-assay potency score (higher = more potent) is reported as -1.56.
TTTCGAAGACCATCCAGGCGGG gave a sensor-assay potency score (higher = more potent) of -0.916.
In the case of TCGTACACAGGCGTCTTCCCTA, the sensor-assay potency score (higher = more potent) is reported as -0.68.
TGCTGCAGCAGTAAAAACCGGA gave a sensor-assay potency score (higher = more potent) of -0.386.
TAGGACTACAGATGGAACTGGG was tested, and the sensor-assay potency score (higher = more potent) was 0.0896.
For TTTGAGAAGGTCGTACACAGGC, the sensor-assay potency score (higher = more potent) was -0.0476.
TATTCTGGTCCCATACTCCTGC gave a sensor-assay potency score (higher = more potent) of 0.18.
TGAATTTCGTAGAGAATCCCAG was tested, and the sensor-assay potency score (higher = more potent) was -0.515.
Sequence TTCTCTCCTACTGAATTTCGTA has a sensor-assay potency score (higher = more potent) of -0.854.
TTTCGTAGAGAATCCCAGGTGC was tested, and the sensor-assay potency score (higher = more potent) was 0.652.
With TCCTGCAGAAGGCTGATCGGGG the sensor-assay potency score (higher = more potent) was -1.33.
